Among the data in PubChem BioAssay AID488943 (Broad Institute, 2010) are outcome values, retold here.

Entries with a potency or affinity are not part of this list. The source made the active and inactive calls.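 How the source made its calls: active means compounds with a fitted half-maximal inhibitory dose at or below ten times their top tested dose; inconclusive means flat curve at 30 to 70% inhibition, or poor fit; inactive means the rest.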

The experiment in a line: fluconazole resistance reversal in C. albicans, dose response, CaCi-2 strain, Alamar Blue, dry powder, set 4 (AID 488943). To be noted: C. albicans CaCi-2 (fluconazole-resistant clinical isolate) + fluconazole, Alamar Blue growth, 48 h; series mostly up to 6 µM.
For `O=C(c1ccc(Cl)cc1)N1CCN(c2cccc(C(F)(F)F)n2)CC1`, the outcome was inactive.

Turning to `O=C(C1CC1)N1CCN(c2ccnc3cc(Cl)ccc23)CC1`, the outcome was inactive.

Take `O=C(c1ccc(Cl)cc1)N1CCN(c2ccnc3ccccc23)CC1`: the outcome was inactive.

In the case of `O=C(c1ccc(Cl)cc1)N1CCN(c2cc(C(F)(F)F)nc3ccccc23)CC1`, the outcome was inactive.

`O=C(c1ccc(Cl)cc1)N1CCNCC1`: the result was inactive.

Take `O=S(=O)(c1ccc(Cl)cc1)N1CCN(c2ccnc3cc(Cl)ccc23)CC1`: the result was inactive.

`COc1cccnc1N1CCN(C(=O)c2ccc(Cl)cc2)CC1`: the outcome was inactive.

On to `O=C(c1ccc(Cl)cc1)N1CCN(c2ccncc2)CC1`, for which the outcome was inactive.

In the case of `Cc1cc(N2CCN(C(=O)c3ccc(Cl)cc3)CC2)c2ccccc2n1`, the outcome was inactive.

As for `CC(C)C(=O)N1CCN(c2ccnc3cc(Cl)ccc23)CC1`, the result was inactive.

As for `CCCCNC(=O)N1CCN(c2ccnc3cc(Cl)ccc23)CC1`, the result was inactive.

`COc1cccc2c(N3CCN(C(=O)c4ccc(Cl)cc4)CC3)cc(C)nc12`: the outcome was inactive.

In the case of `CCCC(=O)N1CCN(c2ccnc3cc(Cl)ccc23)CC1`, the outcome was inactive.

On to `O=C(c1ccc(Cl)cc1)N1CCCN(c2ccnc3cc(Cl)ccc23)CC1`, for which the outcome was inactive.

Take `COCCC(=O)N1CCN(c2ccnc3cc(Cl)ccc23)CC1`: the result was inactive.

In the case of `Cc1cccc(N2CCN(C(=O)c3ccc(Cl)cc3)CC2)n1`, the result was inactive.
